POLB inh: DNA polymerase beta (human) inhibition. Potency, µM (doses to about 114 µM), for inactives: at the top dose activity change, negative = inhibition, hits mostly inhibitors. 340,000 tested, 1.3% active. Pol beta primer extension/strand displacement, fluorescence kinetic. P06746. AID 485314; also: potency is read from the fitted curve at half-maximal effect; % is scaled to controls: 0 for no effect and ±100 for the full control effect
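10 nM enzyme + cpd, 15 min RT; start with substrate 50 nM final; read 0 min and after 10 min RT. Corrected, normalized data; 4-parameter Hill curve fit.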
Pol kappa inh-1: inhibitors of human DNA polymerase kappa; Potency, µM (doses to about 107 µM), inactives show top-dose activity, negative = inhibition, actives largely listed as inhibitors; AID 588579; Q9UBT6; purified Pol kappa, fluorescent DNA synthesis assay, 10 min; 400,000 tested, 0.53% active; also: potency is read from the fitted curve at half-maximal effect; % is scaled to controls: 0 for no effect and ±100 for the full control effect
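Here, compound and 10 nM enzyme are combined for 15 min at room temperature; adding 50 nM substrate (final) starts DNA synthesis, tracked by fluorescence at 0 and 10 min against buffer-only wells.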
PI5P4K alpha inh: inhibitors of human PI5P4K alpha; P48426; 330,000 tested, 1.2% active; max response, %; PI5P4Kalpha enzyme, ADP-Glo luminescence, 60 min; active compounds read low; active = max response of -50% or lower; inconclusive = between -30% and -50%; inactive = -30% or higher; also: value at the top dose of about 77 µM; % is scaled to controls: 0 for no effect and ±100 for the full control effect
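Reactions run in 0.038 M HEPES pH 7.4, 0.28 mM EGTA, 0.1% CHAPS and 5% DMSO, with PI5P4Kalpha, substrate, compound and 5 microM ATP final, one hour at room temperature. Readout is ADP-Glo luminescence.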
WRN helicase inh: blocks human WRN helicase; 360,000 tested, 0.46% active; Potency, µM (highest dose often 114 µM), for the others: at the top dose activity change, negative = inhibition, hits mostly inhibitors; WRN helicase unwinding, fluorescent forked duplex, kinetic; also: potency is read from the fitted curve at half-maximal effect; % is scaled to controls: 0 for no effect and ±100 for the full control effect; nearly all actives have a fitted effect of over 55% in size
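Kinetic red-fluorescence monitoring (525/598 nm) tracks WRN helicase activity after 100 nM fluorophore-quencher forked duplex and 2 mM ATP are added to 20 nM enzyme pretreated 15 min at room temperature with compound.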
Pol eta inh-1: DNA polymerase eta (human) inhibition; Q9Y253; recombinant Pol eta, fluorescent DNA replication assay; Potency, µM (doses to about 114 µM), inactives show at the highest dose activity change, negative = inhibition, actives largely listed as inhibitors; 390,000 tested, 1.2% active; AID 588591; also: potency is read from the fitted curve at half-maximal effect; % is scaled to controls: 0 for no effect and ±100 for the full control effect
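Pol eta at 10 nM preincubated with compounds 15 min at room temperature; reaction started with fluorescent substrate (50 nM final) and read kinetically at 0 and 10 min.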
Pol iota inh: blocks human DNA polymerase iota activity; Pol iota fluorescent replication assay, 10 min; Potency, µM (titrated, usually from 115 µM), for the others: at the top dose activity, negative = inhibition, hits mostly inhibitors; 390,000 tested, 1% active; AID 588590; also: potency is read from the fitted curve at half-maximal effect
Target sequence (Q9UNA4 whole entry, looked up): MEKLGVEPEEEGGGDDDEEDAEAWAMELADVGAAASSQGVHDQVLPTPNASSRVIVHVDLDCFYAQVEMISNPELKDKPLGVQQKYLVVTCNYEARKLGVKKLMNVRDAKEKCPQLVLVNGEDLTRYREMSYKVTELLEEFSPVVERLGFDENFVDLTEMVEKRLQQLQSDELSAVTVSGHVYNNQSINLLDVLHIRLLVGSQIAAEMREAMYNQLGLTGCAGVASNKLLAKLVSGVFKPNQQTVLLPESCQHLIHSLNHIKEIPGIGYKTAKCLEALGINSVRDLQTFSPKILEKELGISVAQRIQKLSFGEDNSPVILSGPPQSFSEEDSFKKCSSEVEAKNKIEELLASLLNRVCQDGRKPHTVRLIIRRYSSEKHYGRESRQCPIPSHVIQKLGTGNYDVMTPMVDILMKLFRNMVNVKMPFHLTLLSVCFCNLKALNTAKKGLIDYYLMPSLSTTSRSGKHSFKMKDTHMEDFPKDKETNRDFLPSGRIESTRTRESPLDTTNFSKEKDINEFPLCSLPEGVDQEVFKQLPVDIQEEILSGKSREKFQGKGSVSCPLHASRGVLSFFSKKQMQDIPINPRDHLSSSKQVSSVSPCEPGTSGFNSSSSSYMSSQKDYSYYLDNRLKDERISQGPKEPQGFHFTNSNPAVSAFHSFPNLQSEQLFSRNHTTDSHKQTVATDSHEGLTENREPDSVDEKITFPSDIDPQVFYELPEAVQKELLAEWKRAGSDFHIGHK
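Fluorescent replication assay read twice, at 0 min and 10 min after adding 50 nM (final) substrate. Enzyme (10 nM) and compounds were first incubated 15 min at room temperature; enzyme-free buffer wells were negative controls.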
HEK293 tox: counter-screen for GALK inhibitors: HEK293 cell cytotoxicity. shares compounds with Pol eta inh-1. HEK-293 viability, ATP luminescence (CellTiter-Glo), 24/48 h. Potency, µM (highest dose often 46.1 µM), without a hit: at the highest dose activity change, negative = cytotoxicity, usual class: inhibitors. 170 tested, 10% active; also: potency is read from the fitted curve at half-maximal effect; % is scaled to controls: 0 for no effect and ±100 for the full control effect
Pol kappa inh-2: confirmation of human DNA polymerase kappa inhibitors | Potency, µM, hits mostly inhibitors | 920 tested, 76% active | shares compounds with Pol eta inh-1 | purified Pol-kappa, fluorescent strand-displacement substrate; also: potency is read from the fitted curve at half-maximal effect
Pol eta inh-2: Pol eta (human) inhibition, cherry-pick confirmation; Pol eta primer extension, TAMRA/BHQ fluorescence, 10 min; Potency, µM, actives largely listed as inhibitors; 2,600 tested, 64% active; shares compounds with Pol eta inh-1; also: potency is read from the fitted curve at half-maximal effect
* marks the source's active call; other numbers are inactive results; ? = inconclusive; . = not tested or not shown; [ ] = remark or other dose. Shown are actives, neighbours in structure and some others; about 2.8% of the full set was active somewhere. Unless noted, calls follow the shape of the dose curve; as a rule, active = well fitted curve in the direction sought with a large enough effect; inconclusive = small, poorly fitted or top-dose-only effect, or another doubt; inactive = no such curve, though single readings can be large; an effect the other way counts as inactive or inconclusive.

SMILES	POLB inh	Pol kappa inh-1	PI5P4K alpha inh	WRN helicase inh	Pol eta inh-1	Pol iota inh	Pol eta inh-2	others
Nc1nonc1C(=O)N/N=C/c1ccc(-c2ccc(Cl)c(C(=O)O)c2)o1	?	?	-24	?	13µM*	22µM*	48*
CC(=O)N1CCCc2cc(S(=O)(=O)N3CCC(C(=O)NCc4cccc(C)c4)CC3)ccc21	1%	-3%[60.1 µM]	.	.	-5%	8%	.
O=C(O)c1cc(N/N=C/c2ccc(N3CCOCC3)cc2)ccc1Cl	?	?	-28	?	50µM*	?	85*
COCCNc1nc(NCc2cccc(OC)c2OC)c2sccc2n1	.	.	3	-1%	.	.	.
O=C(O)c1ccc(COc2c(F)c(F)c(F)c(F)c2F)o1	40µM*	?	.	-24%[57.1 µM]	22µM*	22µM*	76*
O=C1/C(=C\c2ccc(-c3ccccc3Cl)o2)SC(=S)N1CC1CCCO1 (stereo not drawn)	-1%	-17%	10	9%	-1%	3%	.
Cc1c(C(=O)Nc2ccc(S(=O)(=O)Nc3ncccn3)cc2)oc2ccccc12	.	?	-28	-9%	28µM*	?	43*
COc1ccc(-c2cn3c(n2)sc2cc(C(=O)NCCCN4CCCCCC4)ccc23)cc1	0%	-35%	.	.	?	17%	.	Pol kappa inh-2=?
Cc1cccc(NS(=O)(=O)c2ccc(C(=O)N3CCCCCC3)cc2)c1C	.	7%	-10	3%	-1%	0%	.
O=C(COc1ccccc1)NCCSCc1ccco1	?	?	-17	-33%[57.1 µM]	14µM*	?	?
CC1C/C(=C/c2ccncc2)C(=O)/C(=C/c2ccncc2)C1 (stereo not drawn)	3%	3%	-4	?	32µM*	?	76*
O=[N+]([O-])c1ccc(C=NNc2ccc(S(=O)(=O)O)cc2)cc1	.	-9%	-29	3%[11.6 µM]	22µM*	?	48*
COc1ccc(OC)c(NC(=O)c2ccc(OCC(=O)N3CCOCC3)c(OC)c2)c1	.	2%	-4	-10%	-13%	65%	.
COC(=O)c1ccc(COc2ccc(/C=N/Nc3nc(C)cc(=O)[nH]3)cc2)cc1	20µM*	-7%	-20	-10%[11.6 µM]	89µM*	?	.	Pol kappa inh-2=?
COC(=O)c1cc(Cl)ccc1NC(=O)CSc1ncc(S(=O)(=O)c2ccc(Br)cc2)c(=O)[nH]1	45µM*	?	.	.	89µM*	?	?	Pol kappa inh-2=42*
O=C(CCNS(=O)(=O)c1ccc(Cl)cc1)N1CCN(c2ccccn2)CC1	17%	-12%	-1	-3%	-11%	1%	.
COc1ccc(N=C2NC(=O)/C(=C\C=C\c3ccco3)S2)cc1	10µM*	?	-81*	22µM*	40µM*	?	?
COc1cccc(C2c3[nH]c4ccccc4c3C[C@H]3C(=O)N(C)CC(=O)N23)c1 (stereo partly drawn)	53%	12%	-5	3%	2%	2%	.
O=C(O)c1cc(NN=C2c3ccccc3-c3ccccc32)ccc1Cl	50µM*	?	1	?	22µM*	?	38*
C=C1CC2C(=O)N(Cc3cc(OC)ccc3OC)C(C(=O)OCC)C1N2C (stereo not drawn)	.	4%	.	.	.	-13%	.
CCN(CC)c1ccc(-n2nc3cc(C)c(NC(=O)c4ccccc4F)cc3n2)cc1	3%	-3%	.	.	-18%	26%	.
O=C(O)c1ccc(OCc2cn3ccccc3n2)cc1	5%	-7%	3	2%	-2%	-2%	.
COc1ccc(CNC(=O)c2cc(C)nc3c2c(C)nn3-c2cccc(Cl)c2C)cc1	-2%	-5%	.	.	-1%	-3%	.
Cc1c(C(=O)O)c(O)cc2c1C(=O)c1c(O)c([C@@H]3O[C@H](CO)[C@@H](O)[C@H](O)[C@H]3O)c(O)c(O)c1C2=O	.	50µM*	?	32µM*	?	?	?	Pol kappa inh-2=42*
O=S(=O)(Nc1nc2n(n1)C(c1ccccc1)C=C(c1ccc(Cl)cc1)N2)c1ccccc1 (stereo not drawn)	22%	0%	.	.	89µM*	-19%	?	Pol kappa inh-2=67*
SMILES	POLB inh	Pol kappa inh-1	PI5P4K alpha inh	WRN helicase inh	Pol eta inh-1	Pol iota inh	Pol eta inh-2	others
O=C(NCc1ccncc1)c1csc([C@@H]2O[C@H](CO)[C@@H](O)[C@H]2O)n1	.	.	2	5%	.	.	.
COc1ccc(Cl)cc1NC(=O)Cn1ncc2c3ccccc3n(Cc3ccccc3)c2c1=O	7%	-4%	.	.	-6%	-12%	.
CCc1ccc(Nc2n[n+](C)c(-c3ccncc3)s2)cc1	11%	-8%	?	1%	-7%	?	.
CSCC[C@H](NS(=O)(=O)c1ccc(C(C)=O)cc1)c1nnc2ccccn12	79µM*	-19%	?	?	14µM*	-21%	67*
O=C1CCCC2=C1C(c1ccc(Cl)cc1)N=C(Nc1nc3ccccc3o1)N2 (stereo not drawn)	.	1%	.	.	.	-6%	.	HEK293 tox=13%
CCOC(=O)c1c(NC(=O)/C=C/c2ccc(C)cc2)sc2c1CCCC2	10%	-5%	.	.	-3%	7%	.
COc1ccccc1C(=O)OCC(=O)Nc1ccc(N2CCCCC2)cc1	.	-2%	.	.	.	5%	.
COc1ccc(/C=C/C(=O)O)cc1S(=O)(=O)NC1CCS(=O)(=O)C1 (stereo not drawn)	?	-24%	-3	-6%[11.6 µM]	28µM*	?	?	Pol kappa inh-2=67*
COc1cc(N(C(C)=O)c2ccc(O)c(C(=O)O)c2)c2ncccc2c1	.	.	?	-7%[11.6 µM]	50µM*	.	85*
CCn1c(C)nc2cc(C(=O)N/N=C/c3cccc(OC)c3O)ccc21	?	?	0	-21%	-26%	6%	.
O=C(CCn1cnc2onc(-c3ccc(F)cc3)c2c1=O)N1CCN(c2ccccc2)CC1	21%	-2%	.	.	-6%	-14%	.

Source: PubChem BioAssay (National Center for Advancing Translational Sciences (NCATS))
